In PubChem BioAssay (Tox21):
Values joined by “and” are separate entries in the source; they are usually repeats but may differ in a detail not shown here. Identical values can stand only once. Records with an inconclusive call do not appear. A structure can be active in one record and inactive in another. Active and inactive are the calls of the source. Calls follow the shape of the dose curve; as a rule, active = well fitted inhibition curve with a large enough effect in the repeat runs; inconclusive = weak or mixed curves; inactive = no such curve, though single readings can be large or run the other way. Starred links: 1 amine or outer side, 2 acyl side, 3 side chain; linkers in the order of their positions; H or OH if unused. Positions of bridges follow the written chain, without caps; N, C: chain ends. Non-standard residues stand in square brackets, D forms with d. Residues, ends and D or L forms follow the SMILES beside them. Chains are numbered I, II in the order given. Actinocin(9to1) = Cc1c2oc3c(C)ccc(C(=O)[*:1])c3nc-2c(C(=O)[*:2])c(N)c1=O; NMeV = CN[C@H](C(=O)O)C(C)C; Sar = CNCC(=O)O

molecular target: Cytochrome P450 2C9 (Homo sapiens) (UniProt P11712); assay: Cytochrome P450 Family 2 Subfamily C Member 9 (CYP2C9) small molecule antagonists: luciferase reporter qHTS assay (AID 1671198); conditions: P450-Glo CYP2C9 enzyme assay, luciferin luminescence; series mostly up to 115 µM; activity change, negative = inhibition: at the top concentration
Method in brief: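 Enzyme-substrate mix preincubated with compound 10 min at room temperature; reaction started with NADPH regeneration solution, 1 h 37C. Luminescent luciferin product read after 20 min detection reagent.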
% is scaled to controls: 0 for no effect and ±100 for the full control effect; potency is read from the fitted curve at half-maximal effect.
Also: nearly all actives have a fitted effect of over 50% in size.

Cytochrome P450 2C9 (Homo sapiens), sequence (P11712 whole entry, looked up): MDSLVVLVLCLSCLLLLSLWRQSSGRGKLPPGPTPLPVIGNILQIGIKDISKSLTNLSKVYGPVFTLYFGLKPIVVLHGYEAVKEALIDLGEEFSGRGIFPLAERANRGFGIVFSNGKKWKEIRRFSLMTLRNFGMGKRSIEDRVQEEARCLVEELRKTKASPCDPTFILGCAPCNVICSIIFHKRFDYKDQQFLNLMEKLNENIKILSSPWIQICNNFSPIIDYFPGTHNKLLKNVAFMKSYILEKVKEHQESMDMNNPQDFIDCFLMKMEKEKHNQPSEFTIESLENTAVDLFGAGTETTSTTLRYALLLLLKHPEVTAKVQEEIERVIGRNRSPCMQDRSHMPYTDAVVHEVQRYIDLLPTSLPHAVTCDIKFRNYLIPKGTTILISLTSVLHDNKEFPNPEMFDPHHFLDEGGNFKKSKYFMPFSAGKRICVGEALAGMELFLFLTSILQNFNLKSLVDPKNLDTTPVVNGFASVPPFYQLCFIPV

Row | SMILES | activity change, negative = inhibition | Potency
1 | CCN(CC)C(=O)Nc1ccc(OCC(O)CNC(C)(C)C)c(C(C)=O)c1 (configuration not stated) | 4.91% [at 53 µM] (inactive) | 
2 | CCOc1ccccc1C(N)=O |  | inactive
3 | CC(=O)Nc1ccc(C(=O)CCl)cc1 |  | 63.3 µM (active)
4 | c1ccc2c(c1)-c1cccc3c1c-2cc1ccccc13 | -8.09% (inactive) | 
5 | NCCO |  | inactive and 31.7 µM (active)
6 | CC(=O)OCCOCCOCCOC(C)=O |  | inactive
7 | CCCCCCCCCCCCCCCCCl | 1.72% [at 23.6 µM] (inactive) | 
8 | O=C(Nc1ccccc1SSc1ccccc1NC(=O)c1ccccc1)c1ccccc1 |  | 505 nM (active) and 564 nM (active)
9 | CC(COc1ccccc1)N(CCCl)Cc1ccccc1 (configuration not stated) |  | 28.6 µM (active) and 22.4 µM (active) and 12.3 µM (active)
10 | Nc1ccc2cc3ccccc3cc2c1 |  | 32.3 µM (active) and 31.7 µM (active)
11 | Nc1nc(=S)c2[nH]cnc2[nH]1 |  | 38.9 µM (active) and 71 µM (active) and 30.9 µM (active)
12 | O=C(O)c1cn(-c2ccc(F)cc2)c2cc(N3CCNCC3)c(F)cc2c1=O |  | inactive
13 | BrC1CCC(Br)C(Br)CCC(Br)C(Br)CCC1Br (configuration not stated) |  | 10.7 µM (active)
14 | CC(C)(C)c1ccc(O)c(C(C)(C)C)c1 |  | 12.6 µM (active) and 11.2 µM (active)
15 | O=C1NCC2(CCN(CCc3ccccc3)CC2)O1 | 5.94% [at 53 µM] (inactive) | 
16 | OCCN1CCNCC1 |  | inactive
17 | O=C(O)CCc1ccccc1 | -10.8% (inactive) | 
18 | COC(=O)c1cccc(C(=O)OC)c1 |  | inactive

Row | SMILES | activity change, negative = inhibition | Potency
19 | COc1cc(C(=S)N2CCOCC2)ccc1O | 15.4% [at 53 µM] (inactive) | 
20 | CC(C)C(=O)c1c(C(C)C)nn2ccccc12 | -17.4% [at 53 µM] (inactive) | 
21 | Cc1c2oc3c(C)ccc(C(=O)N[C@@H]4C(=O)N[C@H](C(C)C)C(=O)N5CCC[C@H]5C(=O)N(C)CC(=O)N(C)[C@@H](C(C)C)C(=O)O[C@@H]4C)c3nc-2c(C(=O)N[C@@H]2C(=O)N[C@H](C(C)C)C(=O)N3CCC[C@H]3C(=O)N(C)CC(=O)N(C)[C@@H](C(C)C)C(=O)O[C@@H]2C)c(N)c1=O (I: T[dV]P[Sar][NMeV] / II: T[dV]P[Sar][NMeV]; ester I:1-I:C, II:1-II:C; linker I:N-II:N via Actinocin(9to1)) |  | inactive
22 | CCOc1ccc2c(c1)C(C)=CC(C)(C)N2 |  | 7.93 µM (active) and 5.64 µM (active)
23 | CCCCCCCCCCCCc1ccccc1O |  | 7.01 µM (active) and 11.2 µM (active)
24 | Cc1occc(=O)c1OC(=O)C(C)C | -12.2% (inactive) | 
25 | Cc1cc(C2(c3cc(C)c(O)cc3C)OS(=O)(=O)c3ccccc32)c(C)cc1O |  | 5.03 µM (active) and 7.96 µM (active)
26 | NC(Cc1ccc(Cl)cc1)C(=O)O (configuration not stated) | 6.61% [at 0.435 µM] (inactive) | 
27 | c1cc(C(c2ccc(OCC3CO3)cc2)C(c2ccc(OCC3CO3)cc2)c2ccc(OCC3CO3)cc2)ccc1OCC1CO1 (configuration not stated) |  | 10.4 µM (active) and 22.4 µM (active)
28 | C1COC(NC(C2CC2)C2CC2)=N1 | 11.9% [at 53 µM] (inactive) | 
29 | CC(C)CCCCCCc1ccc(O)cc1 |  | 9.1 µM (active) and 12.6 µM (active)
30 | CC(C)(O)CCC(C)(C)O | -13.3% (inactive) | 
31 | CCn1cc(C(=O)O)c(=O)c2cc(F)c(N3CCNC(C)C3)c(F)c21 (configuration not stated) | 1.14% [at 53 µM] (inactive) | 
32 | CCC(=O)/C=C/C1C(C)=CCCC1(C)C (configuration not stated) |  | 31.7 µM (active)
33 | O=Nc1ccc(Nc2ccccc2)cc1 |  | 14.2 µM (active) and 28.3 µM (active)
34 | CC(C)(C)c1cc(C(C)(C)C)c(O)c(C(C)(C)C)c1 |  | inactive and 35.6 µM (active)
35 | CCN1CCCC1CNC(=O)c1cc(S(=O)(=O)CC)c(N)cc1OC (configuration not stated) | 0.109% [at 53 µM] (inactive) | 
36 | CCCC(=O)c1ccccc1 | -9.76% (inactive) | 

molecular target: Cytochrome P450 1A2 (Homo sapiens) (UniProt P05177); assay: Cytochrome P450 Family 1 Subfamily A Member 2 (CYP1A2) small molecule antagonists: luciferase reporter qHTS assay (AID 1671199); conditions: P450-Glo CYP1A2 enzyme, luciferin luminescence, 1 h; series mostly up to 53 µM; activity change, negative = inhibition: at the top concentration
Method in brief: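 CYP1A2 turnover of a luminogenic substrate was quantified after 1 h with NADPH regeneration at room temperature. Furafylline served as positive control.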

Cytochrome P450 1A2 (Homo sapiens), sequence (P05177 whole entry, looked up): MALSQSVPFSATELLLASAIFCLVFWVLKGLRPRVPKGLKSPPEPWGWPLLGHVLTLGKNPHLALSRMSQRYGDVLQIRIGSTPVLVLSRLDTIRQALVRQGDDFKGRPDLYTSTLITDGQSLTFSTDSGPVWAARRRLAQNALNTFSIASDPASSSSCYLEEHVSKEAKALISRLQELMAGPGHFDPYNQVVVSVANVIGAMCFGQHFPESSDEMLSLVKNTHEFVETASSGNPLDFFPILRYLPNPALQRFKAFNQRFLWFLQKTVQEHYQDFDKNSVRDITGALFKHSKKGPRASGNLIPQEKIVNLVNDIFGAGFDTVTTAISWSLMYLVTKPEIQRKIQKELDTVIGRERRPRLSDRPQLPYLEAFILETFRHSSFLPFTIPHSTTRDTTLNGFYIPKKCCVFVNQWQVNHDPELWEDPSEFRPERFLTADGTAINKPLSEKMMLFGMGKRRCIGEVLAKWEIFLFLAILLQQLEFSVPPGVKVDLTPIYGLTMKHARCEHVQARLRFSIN

Row | SMILES | activity change, negative = inhibition | Potency
37 | CCN(CC)C(=O)Nc1ccc(OCC(O)CNC(C)(C)C)c(C(C)=O)c1 (configuration not stated) | 1.19% (inactive) | 
38 | CCOc1ccccc1C(N)=O |  | 31.8 µM (active) and 17.4 µM (active)
39 | CC(=O)Nc1ccc(C(=O)CCl)cc1 |  | 31.7 µM (active)
40 | c1ccc2c(c1)-c1cccc3c1c-2cc1ccccc13 |  | 694 nM (active) and 1 µM (active)
41 | NCCO |  | 9.47 µM (active)
42 | CC(=O)OCCOCCOCCOC(C)=O | -10.6% [at 115 µM] (inactive) | 
43 | CCCCCCCCCCCCCCCCCl | -21.5% [at 23.6 µM] (inactive) | 
44 | O=C(Nc1ccccc1SSc1ccccc1NC(=O)c1ccccc1)c1ccccc1 |  | 8.01 µM (active) and 8.94 µM (active)
45 | CC(COc1ccccc1)N(CCCl)Cc1ccccc1 (configuration not stated) | -19.5% (inactive) | 
46 | Nc1ccc2cc3ccccc3cc2c1 |  | 4.06 µM (active) and 2.24 µM (active)
47 | Nc1nc(=S)c2[nH]cnc2[nH]1 |  | 30.9 µM (active) and 35.6 µM (active)
48 | O=C(O)c1cn(-c2ccc(F)cc2)c2cc(N3CCNCC3)c(F)cc2c1=O |  | inactive
49 | BrC1CCC(Br)C(Br)CCC(Br)C(Br)CCC1Br (configuration not stated) |  | inactive
50 | CC(C)(C)c1ccc(O)c(C(C)(C)C)c1 |  | 35.4 µM (active) and 56.4 µM (active)
51 | O=C1NCC2(CCN(CCc3ccccc3)CC2)O1 | 14.5% (inactive) | 
52 | OCCN1CCNCC1 | 2.87% [at 115 µM] (inactive) | 
53 | O=C(O)CCc1ccccc1 | -8.06% [at 115 µM] (inactive) | 
54 | COC(=O)c1cccc(C(=O)OC)c1 |  | 12.4 µM (active) and 11.2 µM (active)

Row | SMILES | activity change, negative = inhibition | Potency
55 | COc1cc(C(=S)N2CCOCC2)ccc1O | 2.15% (inactive) | 
56 | CC(C)C(=O)c1c(C(C)C)nn2ccccc12 |  | 2.57 µM (active)
57 | Cc1c2oc3c(C)ccc(C(=O)N[C@@H]4C(=O)N[C@H](C(C)C)C(=O)N5CCC[C@H]5C(=O)N(C)CC(=O)N(C)[C@@H](C(C)C)C(=O)O[C@@H]4C)c3nc-2c(C(=O)N[C@@H]2C(=O)N[C@H](C(C)C)C(=O)N3CCC[C@H]3C(=O)N(C)CC(=O)N(C)[C@@H](C(C)C)C(=O)O[C@@H]2C)c(N)c1=O (I: T[dV]P[Sar][NMeV] / II: T[dV]P[Sar][NMeV]; ester I:1-I:C, II:1-II:C; linker I:N-II:N via Actinocin(9to1)) |  | inactive
58 | CCOc1ccc2c(c1)C(C)=CC(C)(C)N2 |  | 39.7 µM (active) and 31.7 µM (active)
59 | CCCCCCCCCCCCc1ccccc1O |  | 35.1 µM (active) and 31.7 µM (active)
60 | Cc1occc(=O)c1OC(=O)C(C)C | -23.5% [at 115 µM] (inactive) | 
61 | Cc1cc(C2(c3cc(C)c(O)cc3C)OS(=O)(=O)c3ccccc32)c(C)cc1O |  | 31.7 µM (active)
62 | NC(Cc1ccc(Cl)cc1)C(=O)O (configuration not stated) | 10.8% [at 0.435 µM] (inactive) | 
63 | c1cc(C(c2ccc(OCC3CO3)cc2)C(c2ccc(OCC3CO3)cc2)c2ccc(OCC3CO3)cc2)ccc1OCC1CO1 (configuration not stated) | -21.2% [at 115 µM] (inactive) | 
64 | C1COC(NC(C2CC2)C2CC2)=N1 | -15.8% (inactive) | 
65 | CC(C)CCCCCCc1ccc(O)cc1 |  | 28.8 µM (active)
66 | CC(C)(O)CCC(C)(C)O | -0.4% [at 115 µM] (inactive) | 
67 | CCn1cc(C(=O)O)c(=O)c2cc(F)c(N3CCNC(C)C3)c(F)c21 (configuration not stated) | -28.6% (inactive) | 
68 | CCC(=O)/C=C/C1C(C)=CCCC1(C)C (configuration not stated) |  | inactive and 25.2 µM (active)
69 | O=Nc1ccc(Nc2ccccc2)cc1 |  | 16 µM (active) and 28.3 µM (active)
70 | CC(C)(C)c1cc(C(C)(C)C)c(O)c(C(C)(C)C)c1 |  | inactive
71 | CCN1CCCC1CNC(=O)c1cc(S(=O)(=O)CC)c(N)cc1OC (configuration not stated) | -9.83% (inactive) | 
72 | CCCC(=O)c1ccccc1 | -26.9% [at 115 µM] (inactive) | 
